Laboratory results as given in PubChem BioAssay AID1159580 (chemical genetic matrix, 2015).
Hit rate of the full screen: of about 5,500 compounds, about 2,000 (36%) were called active. Inconclusive results (about 18%) are left out. The list shows a part of the results. A number with no mark means an inactive call. Rule as the data show it: active = normalized growth mostly below about 0.91 (no sharp cut-off); inconclusive = no clear call, values can overlap the other calls; inactive = mostly above about 0.92.

Test: chemical genetic growth profiling, strain panel (AID 1159580);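 also: tested at 20 µM; growth read once vehicle control cultures reached saturation at 30 °C; 1 = growth at the plate median or of vehicle wells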
Conditions: S. cerevisiae deletion strains, growth OD

## Cc1nccc2c1[nH]c1ccccc12
Locus YAL013W, strain DEP1, stronger effect = lower value
  normalized growth: 1.01
Locus YAL021C, strain ccr4, stronger effect = lower value
  normalized growth: 0.956
Locus YAL026C, strain drs2, stronger effect = lower value
  normalized growth: 0.975
Locus YAL030W, strain snc1, stronger effect = lower value
  normalized growth: 0.992
Locus YAL040C, strain CLN3, stronger effect = lower value
  normalized growth: 1.11
Locus YBL061C, strain skt5, stronger effect = lower value
  normalized growth: 0.975
Locus YBR009C, strain hhf1, stronger effect = lower value
  normalized growth: 0.971
Locus YBR023C, strain chs3, stronger effect = lower value
  normalized growth: 0.974
Locus YBR171W, strain sec66, stronger effect = lower value
  normalized growth: 0.969
Locus YBR231C, strain swc5, stronger effect = lower value
  normalized growth: 0.972
Locus YBR279W, strain paf1, stronger effect = lower value
  normalized growth: 0.991
Locus YCL011C, strain gbp2, stronger effect = lower value
  normalized growth: 0.965
Locus YCL016C, strain dcc1, stronger effect = lower value
  normalized growth: 0.99
Locus YCL061C, strain MRC1 (second series), stronger effect = lower value
  normalized growth: 1.01
Locus YCL069W, strain vba3, stronger effect = lower value
  normalized growth: 0.977
Locus YCR088W, strain abp1, stronger effect = lower value
  normalized growth: 0.977
Locus YDL005C, strain med2, stronger effect = lower value
  normalized growth: 0.965
Locus YDL040C, strain nat1, stronger effect = lower value
  normalized growth: 0.983
Locus YDR001C, strain nth1, stronger effect = lower value
  normalized growth: 0.991
Locus YDR069C, strain doa4, stronger effect = lower value
  normalized growth: 0.941
Locus YDR137W, strain rgp1, stronger effect = lower value
  normalized growth: 0.967
Locus YDR159W, strain sac3, stronger effect = lower value
  normalized growth: 0.989
Locus YDR195W, strain ref2
  normalized growth: 1.03
Locus YDR297W, strain sur2, stronger effect = lower value
  normalized growth: 0.976
Locus YDR334W, strain swr1, stronger effect = lower value
  normalized growth: 0.971
Locus YDR335W, strain msn5, stronger effect = lower value
  normalized growth: 0.975
Locus YDR363W, strain ESC2, stronger effect = lower value
  normalized growth: 1
Locus YDR392W, strain spt3, stronger effect = lower value
  normalized growth: 0.963
Locus YEL003W, strain gim4, stronger effect = lower value
  normalized growth: 0.983
Locus YEL037C, strain rad23, stronger effect = lower value
  normalized growth: 0.983
Locus YEL061C, strain CIN8 (second series), stronger effect = lower value
  normalized growth: 0.944
Locus YER002W, strain NOP16, stronger effect = lower value
  normalized growth: 0.991
Locus YER015W, strain faa2, stronger effect = lower value
  normalized growth: 0.991
Locus YER016W, strain bim1, stronger effect = lower value
  normalized growth: 0.984
Locus YER111C, strain swi4, stronger effect = lower value
  normalized growth: 0.973
Locus YER155C, strain BEM2 (second series), stronger effect = lower value
  normalized growth: 0.954
Locus YFR010W, strain ubp6, stronger effect = lower value
  normalized growth: 0.955
Locus YGL167C, strain pmr1, stronger effect = lower value
  normalized growth: 0.996
Locus YGL173C, strain kem1, stronger effect = lower value
  normalized growth: 0.981
Locus YGL227W, strain vid30, stronger effect = lower value
  normalized growth: 0.976
Locus YGL240W, strain doc1, stronger effect = lower value
  normalized growth: 0.968
Locus YGL253W, strain hxk2, stronger effect = lower value
  normalized growth: 0.959
Locus YGR078C, strain PAC10, stronger effect = lower value
  normalized growth: 1.02
Locus YHR013C, strain ard1, stronger effect = lower value
  normalized growth: 0.951
Locus YHR027C, strain rpn1, stronger effect = lower value
  normalized growth: 0.996
Locus YHR030C, strain SLT2, stronger effect = lower value
  normalized growth: 1.05
Locus YHR079C, strain IRE1, stronger effect = lower value
  normalized growth: 1.06
Locus YHR142W, strain chs7, stronger effect = lower value
  normalized growth: 0.97
Locus YJL092W, strain hpr5, stronger effect = lower value
  normalized growth: 0.963
Locus YJL095W, strain BCK1 (second series), stronger effect = lower value
  normalized growth: 0.972
Locus YJL095W, strain BCK1, stronger effect = lower value
  normalized growth: 1.03
Locus YJL115W, strain asf1, stronger effect = lower value
  normalized growth: 0.975
Locus YJL129C, strain trk1, stronger effect = lower value
  normalized growth: 0.959
Locus YJL154C, strain vps35, stronger effect = lower value
  normalized growth: 0.981
Locus YJL164C, strain tpk1, stronger effect = lower value
  normalized growth: 0.993
Locus YJL166W, strain qcr8, stronger effect = lower value
  normalized growth: 0.972
Locus YJL187C, strain SWE1, stronger effect = lower value
  normalized growth: 0.962
Locus YJR066W, strain TOR1, stronger effect = lower value
  normalized growth: 0.972
Locus YKL160W, strain elf1, stronger effect = lower value
  normalized growth: 0.995
Locus YKR026C, strain gcn3, stronger effect = lower value
  normalized growth: 0.983
Locus YKR091W, strain srl3, stronger effect = lower value
  normalized growth: 0.973
Locus YLL001W, strain dnm1, stronger effect = lower value
  normalized growth: 0.977
Locus YLL026W, stronger effect = lower value
  normalized growth: 0.999
Locus YLL041C, strain sdh2, stronger effect = lower value
  normalized growth: 0.979
Locus YLR027C, strain aat2, stronger effect = lower value
  normalized growth: 0.995
Locus YLR113W, strain HOG1, stronger effect = lower value
  normalized growth: 1.04
Locus YLR221C, strain rsa3, stronger effect = lower value
  normalized growth: 0.971
Locus YLR258W, strain gsy2, stronger effect = lower value
  normalized growth: 0.991
Locus YLR262C, strain YPT6 (second series), stronger effect = lower value
  normalized growth: 0.956
Locus YLR320W, strain mms22, stronger effect = lower value
  normalized growth: 0.97
Locus YLR342W, strain FKS1, stronger effect = lower value
  normalized growth: 0.968
Locus YLR357W, strain rsc2, stronger effect = lower value
  normalized growth: 1.04
Locus YLR370C, strain arc18, stronger effect = lower value
  normalized growth: 0.968
Locus YLR384C, strain iki3, stronger effect = lower value
  normalized growth: 0.996
Locus YML120C, strain ndi1, stronger effect = lower value
  normalized growth: 0.982
Locus YMR058W, strain fet3, stronger effect = lower value
  normalized growth: 0.983
Locus YMR125W, strain sto1, stronger effect = lower value
  normalized growth: 1.02
Locus YMR129W, stronger effect = lower value
  normalized growth: 0.984
Locus YMR205C, strain PFK2, stronger effect = lower value
  normalized growth: 1.01
Locus YMR231W, strain pep5, stronger effect = lower value
  normalized growth: 0.977
Locus YMR307W, strain GAS1, stronger effect = lower value
  normalized growth: 1.01
Locus YNL071W, strain lat1, stronger effect = lower value
  normalized growth: 0.973
Locus YNL175C, strain NOP13, stronger effect = lower value
  normalized growth: 0.39 (active)
Locus YNL183C, strain NPR1, stronger effect = lower value
  normalized growth: 0.993
Locus YNL197C, strain WHI3, stronger effect = lower value
  normalized growth: 0.955
Locus YNL209W, strain ssb2, stronger effect = lower value
  normalized growth: 0.993
Locus YNL248C, strain rpa49, stronger effect = lower value
  normalized growth: 0.955
Locus YNL322C, strain KRE1 (second series), stronger effect = lower value
  normalized growth: 0.993
Locus YNL322C, strain KRE1, stronger effect = lower value
  normalized growth: 1.01
Locus YNR049C, strain mso1, stronger effect = lower value
  normalized growth: 0.976
Locus YOR001W, strain rrp6, stronger effect = lower value
  normalized growth: 0.943
Locus YOR070C, strain gyp1, stronger effect = lower value
  normalized growth: 0.98
Locus YOR080W, strain dia2, stronger effect = lower value
  normalized growth: 0.986
Locus YOR083W, strain WHI5 (second series), stronger effect = lower value
  normalized growth: 1.03
Locus YOR083W, strain WHI5, stronger effect = lower value
  normalized growth: 0.994
Locus YOR106W, strain vam3, stronger effect = lower value
  normalized growth: 0.958
Locus YOR231W, strain MKK1, stronger effect = lower value
  normalized growth: 1.06
Locus YOR265W, strain rbl2, stronger effect = lower value
  normalized growth: 0.972
Locus YOR270C, strain vph1, stronger effect = lower value
  normalized growth: 0.913
Locus YOR290C, strain snf2, stronger effect = lower value
  normalized growth: 0.994
Locus YPL051W, strain arl3, stronger effect = lower value
  normalized growth: 0.988
Locus YPL078C, strain atp4, stronger effect = lower value
  normalized growth: 0.972
Locus YPL106C, strain sse1, stronger effect = lower value
  normalized growth: 0.978
Locus YPL240C, strain hsp82, stronger effect = lower value
  normalized growth: 0.986
Locus YPL241C, strain CIN2, stronger effect = lower value
  normalized growth: 1.01
Locus YPL256C, strain CLN2, stronger effect = lower value
  normalized growth: 1.04
